hNpr1 antagonist: human Npr1 receptor antagonism; AID 1347048; P16066; Potency, µM (doses to about 46.3 µM), for inactives: top-dose activity change, negative = inhibition, actives largely listed as inhibitors; HEK293 hNpr1 GloSensor cGMP, ANP-stimulated luminescence; actives 1.6% (n = 76,000); calls by dose curve; also: nearly all actives have a fitted effect of over 60% in size
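Compound pre-incubated 30 min at room temperature on GloSensor-loaded HEK293 cells stably carrying hNpr1 and the pGS-40F cGMP biosensor. Stimulation uses hNppA at 0.1 nM final; luminescence is taken at baseline and 20 min post-agonist.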
HEK cytotox: HEK 293 cell cytotoxicity | Potency, µM (doses to about 115 µM), for inactives: at the highest dose activity change, negative = cytotoxicity, usual class: inhibitors | HEK 293 viability, ATP luminescence (CellTiter-Glo), 48-72 h | actives 6.6% (n = 94,000); also: nearly all actives have a fitted effect of over 60% in size
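250 HEK 293 cells/well; compound by pintool; incubated 48 or 72 hr at 37 degree Celsius; CellTiter-Glo added, 10 min RT, luminescence imaged.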
GPT2 inh: inhibitors of human GPT2 alanine aminotransferase | AID 1671188 | Q8TD30 | Recombinant GPT2, coupled pyruvate oxidase/HRP Amplex Red fluorescence | Potency, µM (top dose mostly 57.7 µM), for inactives: at the highest dose activity change, negative = inhibition, most hits filed as inhibitors | actives 0.25% (n = 100,000); also: nearly all actives have a fitted effect of over 60% in size
Target sequence (Q8TD30 whole entry, looked up): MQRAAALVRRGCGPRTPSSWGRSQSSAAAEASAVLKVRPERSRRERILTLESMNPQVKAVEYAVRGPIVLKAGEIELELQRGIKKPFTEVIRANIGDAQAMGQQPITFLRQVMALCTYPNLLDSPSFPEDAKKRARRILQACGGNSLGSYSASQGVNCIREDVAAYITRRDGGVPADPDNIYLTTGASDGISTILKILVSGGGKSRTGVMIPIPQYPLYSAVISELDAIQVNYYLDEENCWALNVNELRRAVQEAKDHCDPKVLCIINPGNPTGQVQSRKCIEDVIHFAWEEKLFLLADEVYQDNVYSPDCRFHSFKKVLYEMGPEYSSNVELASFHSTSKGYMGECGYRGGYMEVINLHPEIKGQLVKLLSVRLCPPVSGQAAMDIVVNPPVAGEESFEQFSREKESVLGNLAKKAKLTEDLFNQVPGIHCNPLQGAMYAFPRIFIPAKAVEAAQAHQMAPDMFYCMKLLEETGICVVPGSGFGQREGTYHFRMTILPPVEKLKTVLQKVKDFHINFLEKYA
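Inhibition is scored from Amplex Red fluorescence generated when pyruvate oxidase and HRP act on pyruvate released by GPT2. Reactions contain 10ng/uL enzyme, 250uM a-KG and 2mM L-alanine and run 30 min at room temperature.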
Luciferase inh: Photinus pyralis luciferase inhibition | P08659 | purified P. pyralis luciferase, luminescence, biochemical | Potency, µM (series often up to 115 µM), actives largely listed as inhibitors | actives 2.5% (n = 76,000) | AID 1347043; also: nearly all actives have a fitted effect of over 65% in size
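Cell-free enzyme assay, 10nM P. pyralis luciferase, luciferin and ATP each at 10uM. Inhibition profiled over a 6-point titration, read as luminescence.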
NIH3T3 tox: kills NIH 3T3 cells. NIH 3T3 viability, CellTiter-Glo ATP luminescence, 48-72 h. Potency, µM (series often up to 96.7 µM), inactives show at the top dose activity change, negative = cytotoxicity, usual class: inhibitors. actives 4.3% (n = 94,000); also: nearly all actives have a fitted effect of over 55% in size
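NIH 3T3 cells at 400 cells/well received 23 nL of compound by pintool and were incubated 48 or 72 h at 37 °C. Viability was read as ATP-coupled CellTiter-Glo luminescence.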
* = called active by the depositor; i = inactive; ? = inconclusive; nt = no result given; [ ] = remark or other dose. Only some compounds are listed: those with a hit (about 10% of all), similar ones and a draw of the others. Unless noted, calls follow the shape of the dose curve; as a rule, active = well fitted curve in the direction sought with a large enough effect; inconclusive = small, poorly fitted or top-dose-only effect, or another doubt; inactive = no such curve, though single readings can be large; an effect the other way counts as inactive or inconclusive. % is scaled to controls: 0 for no effect and ±100 for the full control effect; potency is read from the fitted curve at half-maximal effect.

SMILES	hNpr1 antagonist	HEK cytotox	GPT2 inh	Luciferase inh	NIH3T3 tox
Cc1ccc(-c2c(C(=O)N3CCCCC3)nc3sccn23)cc1	nt	?	-10%	nt	?
Cc1ccc(CNC(=O)c2ccc3c(c2)CN(C2CCC2)CCO3)cc1	-1%	-18%	-3%	i	-16%
O=C(Nc1ccccc1)O[C@@H]1CO[C@H]2[C@@H]1OC[C@@H]2n1nnnc1SC1CCCC1	?	?	2%[88.5 µM]	i	-25%[174 µM]
O=C(NCc1ccccc1Cl)c1ccc2oc(-c3ccnc(Cl)c3)nc2c1	nt	-6%[172 µM]	-1%[88.5 µM]	nt	-20%[138 µM]
COc1ccc(-c2noc(-c3nc(-c4ccc5c(c4)OCO5)no3)n2)cc1	0%	3%	i	i	i
O=C(C1CCCC1)N1CC2(CCN(CC3CC3)C2)Cc2ccccc21 (configuration not stated)	nt	25µM*	?	nt	45µM*
COc1cc(F)cc(-c2cccc(CCOc3cnc4c(ccn4CC(=O)O)c3)c2)c1	0%[70.6 µM]	?	-9%[88.5 µM]	i	?
CCC(=O)N1CCN(c2nc3c(s2)CC(C(=O)Nc2ccc(F)cc2F)CC3)CC1 (configuration not stated)	?	10µM*	i	i	?
CC(C)CCN1CCC2(C1)C(=NC1CCCC1)NC(=O)N2c1cccnc1 (configuration not stated)	nt	-10%	-7%	nt	32µM*
CC(C(=O)NCCc1noc(-c2cccnc2)n1)c1ccccc1 (configuration not stated)	0%	12%	i	i	i
Cc1cc(C)cc(-c2ccc(CN3CCCC(NC(=O)C(C)C)C3)cc2)c1 (configuration not stated)	nt	-35%	i	nt	-22%
COc1ccc(-c2cccc(C(=O)NCC(C)C)c2)nn1	nt	-23%[172 µM]	nt	nt	?
COCCCn1c(=O)c(C(=O)N2CCC(c3ccccc3)CC2)nc2cccnc21	nt	0%	i	nt	-9%
COCC(=O)N1CCC(Oc2nccnc2N(C)C)C1 (configuration not stated)	-4%	-6%	3%	i	-22%
COc1ccc(C(=O)Nc2nc3c(s2)C[C@@H]2[C@](C)(CO)[C@H](O)CC[C@@]2(C)[C@@H]3CC(=O)NCc2ccco2)cc1	1%	79µM*	-5%	i	?
O=C(NC1CCN(c2ccnc3ccnn23)CC1)c1ccc(Cl)cc1	nt	45µM*	-9%	nt	?
CCCS(=O)(=O)NC[C@@H]1C=C(C)[C@H](Cc2nnc(-c3ccccc3F)o2)C[C@H]1C(C)C	-14%	22µM*	-13%	i	25µM*
Cn1ccc2c(C(=O)NCc3cccnc3)nc(-c3cnn(Cc4ccccc4)c3)cc21	-13%[70.6 µM]	63µM*	0%[88.5 µM]	i	?
O=C1N(Cc2cccnc2)C(=O)C2(CCN(Cc3cc(F)ccc3F)CC2)N1CCc1ccccc1	2%	40µM*	-11%	i	?
CC(C)CNc1ccc2c(n1)C(C)(C(=O)NC1CCOCC1)CN(Cc1ccccc1)C2 (configuration not stated)	2%[70.6 µM]	79µM*	i	i	?
COc1ccc(N2CC(C(=O)N3CCC(C(=O)NCCc4ccc(Cl)cc4)C3)NC2=O)cc1 (configuration not stated)	0%	-10%	i	i	?
Cc1ccc(CCN2CCCCC23Cc2ccccc2CN([S+](C)(=O)[O-])C3)cc1 (configuration not stated)	nt	79µM*	i	nt	?
CC(C)N(C)Cc1nnnn1CC(=O)N1CCC(O)(c2cccnc2)CC1	8%	i	i	i	-4%
CC(C)(C)c1cc(C[C@@H]2C[C@H](NS(=O)(=O)c3ccccc3)C2(C)C)no1	-1%[70.6 µM]	71µM*	0%[88.5 µM]	i	?
Cc1cc(=O)n(CC(=O)NC(C)C)c(N2CCc3ccccc3C2)n1	4%	?	i	i	-3%
SMILES	hNpr1 antagonist	HEK cytotox	GPT2 inh	Luciferase inh	NIH3T3 tox
CNC(=O)CCn1ncc2cc(OCc3ccccc3-c3ccccc3Cl)ccc21	-14%[70.6 µM]	?	i	i	?
Cn1ncc2c(C(=O)Nc3cccc(C(F)(F)F)c3)cc(-c3ccccc3C(F)(F)F)nc21	nt	22µM*	nt	nt	28µM*
CC#CCn1cc2c3c(cccc31)[C@H](CC(C)C)N[C@H](C(=O)NC(C)C)C2	-2%[70.6 µM]	50µM*	-6%[88.5 µM]	i	71µM*
COC(=O)[C@@H]1Cc2c([nH]c3ccccc23)[C@H]2C[C@H](NCCO)C[C@@H](c3ccccc3)N21	-11%[70.6 µM]	?	i	?	45µM*
COc1ccc(Cn2c3c(c(=O)n2Cc2ccccc2)CCN(CC2CCOC2)C3)cc1 (configuration not stated)	-20%[70.6 µM]	-29%[172 µM]	3%[88.5 µM]	i	28µM*
O=C(c1ccccc1)N1CCCN(Cc2ccc3c(c2)OCO3)c2ccccc21	-4%	35µM*	i	i	?
Cc1noc2c(NCCc3ccccn3)cc(-c3ccccc3)nc12	-2%[70.6 µM]	?	-18%[88.5 µM]	i	?
CCOC(=O)c1ccc(NC(=O)N2Cc3[nH]cnc3C[C@H]2c2nc(-c3ccc(OC(F)(F)F)cc3)no2)cc1	-16%	?	-10%	?	25µM*
CC(C)c1cc(C(=O)N2CCN(c3ncccc3C#N)CC2)n(C)n1	6%	-18%	3%	i	?
O=C1NCCCCCN(C(=O)NC2CCCCC2)[C@H]2CCC[C@@H]12	-3%	i	1%	i	-7%
CC(C)NC(=O)N1CCC(c2noc(-c3ccncc3)n2)C1 (configuration not stated)	3%	-3%	4%	i	-10%
Cc1nc(CN2CCN(C(=O)Cn3nnnc3CN3C[C@@H](C)O[C@@H](C)C3)CC2)cs1	15%	3%	i	i	i
COc1ccccc1-c1cccc(CN2CCC(NC(=O)c3ccc(C(F)(F)F)cc3)CC2)c1	nt	22µM*	-6%	nt	25µM*
O=[S+]([O-])(Nc1cccnc1)c1ccc2c(c1)OCCN(Cc1cncc(F)c1)C2	6%[70.6 µM]	-9%[172 µM]	-4%[88.5 µM]	i	45µM*
Cc1[nH]nc2c1C(c1cccc(F)c1)C(C#N)=C(N)O2 (configuration not stated)	0%	?	?	i	-16%
O=C1c2cnc(-c3ccc(Oc4ccccc4)cc3)nc2OCCN1CC1CC1	7.1µM*	?	-11%[88.5 µM]	?	28µM*
CC(C)c1cccc(NC(=O)CN2C(=O)C(c3ccccc3)=NC23CCCC3)c1	?	35µM*	2%	i	?
COCc1nc(C2CCCN(C(=O)Cc3ccccc3C)C2)no1 (configuration not stated)	0%	-10%	i	i	i
COC(=O)[C@@H]1Cc2c([nH]c3ccccc23)[C@H]2C[C@@H](NC(C)C)C[C@@H](c3ccccc3)N21	-15%[70.6 µM]	35µM*	0%[88.5 µM]	?	40µM*
O=C(c1cccnc1)N1CCC2(CC1)NCCc1c2[nH]c2ccccc12	17%	-5%	i	i	-15%

Screening results deposited in PubChem by National Center for Advancing Translational Sciences (NCATS).
